In PubChem BioAssay AID2073 (Sanford-Burnham Center for Chemical Genomics, 2009):
Where “and” joins values, the source holds several entries; their conditions need not be identical. Identical values can stand only once. Screen size: about 290,000 compounds; about 570 (0.2%) were called active. Not shown: some 1% with an inconclusive outcome. No stated cut-off is given here; in the data, active means inhibition mostly above about 51% (no sharp cut-off); inconclusive means no clear call, values can overlap the other calls; inactive means mostly below about 53%. The list comes from a sample in which actives are over-represented; it also holds similar structures and randomly drawn compounds.

Biological target: Voltage-dependent N-type calcium channel subunit alpha-1B (Homo sapiens) (UniProt Q00975)
Experiment: disruptors of CaV2.2 binding to Mint1 – biochemical, HTRF (AID 2073)
Conditions: HTRF protein-protein interaction, Mint1-CaV2.2, at 20 µM, stronger effect = higher value
[1] = measured here: average of repeat tests

Sequence of Voltage-dependent N-type calcium channel subunit alpha-1B (Homo sapiens) (Q00975 whole entry, looked up): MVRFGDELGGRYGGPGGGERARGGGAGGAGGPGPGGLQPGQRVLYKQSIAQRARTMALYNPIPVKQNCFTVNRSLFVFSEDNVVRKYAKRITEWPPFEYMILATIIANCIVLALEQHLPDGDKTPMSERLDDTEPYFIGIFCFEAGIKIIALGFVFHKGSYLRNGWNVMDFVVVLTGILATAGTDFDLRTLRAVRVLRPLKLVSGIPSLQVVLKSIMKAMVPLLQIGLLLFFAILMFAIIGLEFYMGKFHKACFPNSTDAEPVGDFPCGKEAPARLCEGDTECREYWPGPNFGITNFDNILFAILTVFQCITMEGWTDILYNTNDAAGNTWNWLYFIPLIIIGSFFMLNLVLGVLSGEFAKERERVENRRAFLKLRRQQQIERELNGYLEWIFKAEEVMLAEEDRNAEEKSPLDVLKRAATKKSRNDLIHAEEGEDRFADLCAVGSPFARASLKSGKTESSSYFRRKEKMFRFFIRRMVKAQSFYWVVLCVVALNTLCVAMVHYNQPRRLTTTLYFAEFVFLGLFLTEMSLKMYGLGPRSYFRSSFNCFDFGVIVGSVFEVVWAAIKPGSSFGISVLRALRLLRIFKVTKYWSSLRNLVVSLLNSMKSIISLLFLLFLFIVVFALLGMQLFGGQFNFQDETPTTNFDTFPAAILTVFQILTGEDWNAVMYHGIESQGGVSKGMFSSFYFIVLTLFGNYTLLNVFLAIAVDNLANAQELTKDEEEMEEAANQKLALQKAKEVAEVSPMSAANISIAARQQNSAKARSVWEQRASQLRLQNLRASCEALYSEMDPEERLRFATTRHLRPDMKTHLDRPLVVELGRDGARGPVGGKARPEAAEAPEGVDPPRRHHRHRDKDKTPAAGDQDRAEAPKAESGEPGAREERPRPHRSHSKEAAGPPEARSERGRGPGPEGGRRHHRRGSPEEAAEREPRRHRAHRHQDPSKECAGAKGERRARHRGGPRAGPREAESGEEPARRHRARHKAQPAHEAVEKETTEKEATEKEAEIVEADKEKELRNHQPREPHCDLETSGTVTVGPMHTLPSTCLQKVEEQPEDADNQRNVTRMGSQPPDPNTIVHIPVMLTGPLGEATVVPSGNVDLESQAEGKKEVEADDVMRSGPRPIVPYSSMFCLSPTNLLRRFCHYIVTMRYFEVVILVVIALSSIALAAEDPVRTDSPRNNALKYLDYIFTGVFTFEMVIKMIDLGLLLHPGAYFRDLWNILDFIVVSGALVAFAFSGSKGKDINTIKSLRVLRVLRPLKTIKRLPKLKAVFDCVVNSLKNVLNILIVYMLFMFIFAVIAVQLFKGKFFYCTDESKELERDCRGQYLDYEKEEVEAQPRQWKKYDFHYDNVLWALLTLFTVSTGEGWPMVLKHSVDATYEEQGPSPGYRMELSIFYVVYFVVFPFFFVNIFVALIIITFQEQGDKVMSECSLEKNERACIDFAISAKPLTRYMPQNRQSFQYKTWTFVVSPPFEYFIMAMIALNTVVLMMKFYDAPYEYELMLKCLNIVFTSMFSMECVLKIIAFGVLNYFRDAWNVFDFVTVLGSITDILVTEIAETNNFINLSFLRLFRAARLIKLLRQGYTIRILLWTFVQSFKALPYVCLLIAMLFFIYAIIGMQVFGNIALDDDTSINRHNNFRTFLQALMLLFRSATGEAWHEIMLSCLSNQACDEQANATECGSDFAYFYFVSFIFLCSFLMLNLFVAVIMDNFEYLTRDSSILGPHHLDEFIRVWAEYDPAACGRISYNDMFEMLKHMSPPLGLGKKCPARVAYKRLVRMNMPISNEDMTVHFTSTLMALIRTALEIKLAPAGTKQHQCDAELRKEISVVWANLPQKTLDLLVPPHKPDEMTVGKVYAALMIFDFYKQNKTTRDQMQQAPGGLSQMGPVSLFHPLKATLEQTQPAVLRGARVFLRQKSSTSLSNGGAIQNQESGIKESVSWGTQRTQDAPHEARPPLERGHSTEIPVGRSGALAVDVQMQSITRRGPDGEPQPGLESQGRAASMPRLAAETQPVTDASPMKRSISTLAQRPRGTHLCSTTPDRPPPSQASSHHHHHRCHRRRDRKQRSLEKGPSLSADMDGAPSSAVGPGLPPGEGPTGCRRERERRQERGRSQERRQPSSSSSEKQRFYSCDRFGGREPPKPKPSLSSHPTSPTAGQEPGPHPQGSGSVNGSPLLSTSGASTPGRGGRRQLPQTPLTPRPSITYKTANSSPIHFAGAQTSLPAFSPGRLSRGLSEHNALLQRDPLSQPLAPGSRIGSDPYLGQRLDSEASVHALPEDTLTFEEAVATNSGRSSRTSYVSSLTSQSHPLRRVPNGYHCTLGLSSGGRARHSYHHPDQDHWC

Cc1c(C(=O)/C=C/c2cccs2)oc2ccc(F)cc12 was tested, and the inhibition was -6.1% (inactive).
O=C(Nc1ccc(C2=NCCN2)cc1)c1ccc(C(=O)Nc2ccc(C3=NCCN3)cc2)c(Cl)c1 was tested, and the inhibition was 51.6% (active).
In the case of Cc1ccc(C(=S)NCS(=O)(=O)c2ccc(C)cc2)cc1, the inhibition is reported as 28% (inactive).
For COc1ccccc1/C=c1\sc2nc(-c3ccco3)nn2c1=O, the inhibition was 35.1% (inactive).
CC1CCN(C(=O)C2CCCN(S(=O)(=O)c3cccc4nsnc34)C2)CC1 (stereo not given) was tested, and the inhibition was 5.2% (inactive).
In the case of CCn1c(=O)c(=O)[nH]c2cc(C(=O)Nc3ccc(S(=O)(=O)N4CCCC4)cc3)ccc21, the inhibition is reported as 19.2% (inactive).
For Fc1cccc(Cl)c1CSc1nnc2ccccn12, the inhibition was 4% (inactive).
With Fc1cccc2sc(Nc3nnc(-c4ccccc4)o3)nc12 the inhibition was 38.5% (inactive).
NC(=O)C1CCN(CC(=O)c2c[nH]c3ccc(F)cc23)CC1 was tested, and the inhibition was 1.6% (inactive).
With CCC(C)NC(=S)N(CCc1ccccc1)Cc1cc2cc(OC)c(OC)cc2[nH]c1=O (stereo not given) the inhibition was 7.1% (inactive).
O=S(=O)(Nc1ccncc1)c1cc(Cl)c(Cl)cc1Cl was tested, and the inhibition was 12.2% (inactive).
In the case of OCCNc1nc(-c2ccccc2)c2cc(Cl)ccc2n1, the inhibition is reported as 15.1% (inactive).
For Cc1nc2ccc(NC(=O)N3CCCCC3)cc2nc1C, the inhibition was 40.3% (inactive).
In the case of COCC(=O)N(Cc1nc2sc(C)c(C)c2c(=O)[nH]1)C1CCCCC1, the inhibition is reported as 4.2% (inactive).
In the case of CCn1c(SCC(=O)Nc2cc(C)on2)nnc1-c1ccc(S(=O)(=O)N2CCCC2)cc1, the inhibition is reported as 0.3% (inactive).
With COc1ccccc1N1CSC2=C(C#N)C(c3ccc(SC)cc3)CC(=O)N2C1 (stereo not given) the inhibition was 81.5% (active).
O=c1nc2c(O)cccn2c2c1c(=O)[nH]c1ccccc12 was tested, and the inhibition was 66.4% (active).
In the case of CCOC(=O)c1cc2c(=O)n3ccccc3nc2n(Cc2ccco2)c1=NC(=O)c1ccc(OC)cc1OC, the inhibition is reported as 66.1% (active).
O=P(c1ccccc1)(c1ccccc1)C(O)c1ccco1 (stereo not given) was tested, and the inhibition was -0.2% (inactive).
For COc1cccc(NC(=O)c2ccco2)c1, the inhibition was 3.2% (inactive).
For O=C(NNc1nc(-c2ccccc2)cs1)c1ccccc1, the inhibition was -28.9% (inactive).
With COc1cc(CNc2ccc3[nH]c(=O)[nH]c3c2)ccc1OCC(=O)NC(C)(C)C the inhibition was 43.9% (inactive).
In the case of COc1ccc(NC(=O)c2cc3c(CO)cnc(C)c3oc2=Nc2cccc(C)c2)c(OC)c1, the inhibition is reported as 10.6% (inactive).
With NC(=O)C1(C(N)=O)OC1c1ccc(Cl)cc1Cl (stereo not given) the inhibition was 6.5% (inactive).
O=C(c1ccco1)N1CCN(Cc2cccc3ccccc23)CC1 was tested, and the inhibition was 3.9% (inactive).
For O=C(/C=C/c1ccco1)Nc1nc(-c2ccccc2)cs1, the inhibition was 26.4% (inactive).
Cc1nc2cc(F)ccc2n1C1CCN(S(=O)(=O)c2ccccc2)CC1 was tested, and the inhibition was 5.6% (inactive).
In the case of COc1ccc(C(=O)/C=C/C(=O)N(CC(=O)NC2CCCCC2)Cc2ccccc2OC)c(O)c1, the inhibition is reported as 11.5% (inactive).
In the case of O=C(Nc1nc(-c2ccco2)c(-c2ccco2)s1)C1CCC1, the inhibition is reported as 58.1% (inactive) and the inhibition [1] is reported as 1.4%.
In the case of C=CCn1c(=NC(=O)c2cc(Cl)sc2Cl)sc2cc(S(N)(=O)=O)ccc21, the inhibition is reported as 27.4% (inactive).
O=C(Nc1cccc(S(=O)(=O)N2CCOCC2)c1)c1c2c(nc3ccccc13)CCC2 was tested, and the inhibition was 56% (active).
In the case of CCn1ncc(C2=NOC(C(=O)N3CCC(C(N)=O)CC3)C2)c1C (stereo not given), the inhibition is reported as 2.8% (inactive).
In the case of COc1ccc(/C=C(/CC(=O)Nc2ccccc2)c2nc3ccccc3s2)cc1, the inhibition is reported as 13% (inactive).
With CN(C)S(=O)(=O)c1cccc(NC(=O)c2ccncc2)c1 the inhibition was 8.6% (inactive).
With CC(C)(C)OC(=O)N/N=C/c1cc(N=Nc2ccccc2)ccc1O the inhibition was 3.5% (inactive).
CC1Oc2ccccc2N(CC(=O)N2CCc3ccccc32)C1=O (stereo not given) was tested, and the inhibition was -10.9% (inactive).
For O=C1N=C(N2CCCC2C(=O)O)S/C1=C\c1ccco1 (stereo not given), the inhibition was 95.1% (active).
Cc1cc(C)c(NC(=O)CSc2nc3ccc(N4C(=O)c5ccccc5C4=O)cc3s2)c(C)c1 was tested, and the inhibition was 55.2% (active).
For O=C(COC(=O)c1ccc(NS(=O)(=O)c2cccs2)cc1)NCc1ccco1, the inhibition was 59.4% (active).
In the case of O=C(N/N=C/c1ccc(O)cc1O)c1ccc(CN2C(=O)c3cccc4cccc2c34)cc1, the inhibition is reported as 69.5% (active).
O=C(O)CCCCC1SCC2NC(=O)NC21 (stereo not given) was tested, and the inhibition was 8.5% (inactive) and -9.5% (inactive).
CCCn1c(O)c(C=Nc2ccccc2)sc1=S was tested, and the inhibition was 35.6% (inactive).
With CC(C)(C)c1ccc(OCc2ccc(C(=O)N/N=C/c3ccc(O)c(O)c3)cc2)cc1 the inhibition was 57.4% (active).
In the case of O=C(O)Cn1nnnc1-c1ccc(F)cc1, the inhibition is reported as 0% (inactive).
In the case of CC(=O)Nc1ccc(S(=O)(=O)N2CCOCC2)cc1, the inhibition is reported as 11.4% (inactive).
With Clc1ss/c(=N\c2ccccn2)c1Cl the inhibition was 6.4% (inactive).
Cc1cccc(C=Nc2ccc3c4c(cccc24)CC3)c1O was tested, and the inhibition was 7.8% (inactive).
Cc1cccc(C)c1NCc1n[nH]c(=S)n1-c1ccccc1 was tested, and the inhibition was -8.3% (inactive).
In the case of O=C1CC(c2ccco2)Cc2nc(Nc3ccc(F)cc3)ncc21 (stereo not given), the inhibition is reported as 6.4% (inactive).
With Cc1ccc(C(=O)Nc2ncc([N+](=O)[O-])s2)cc1 the inhibition was 11.7% (inactive).
CCOC(=O)c1ccc(N=c2scc(C)n2CC)cc1 was tested, and the inhibition was 3.7% (inactive).
With Cn1nc(-c2ccccc2)cc1NC(=O)Nc1ccc(F)cc1 the inhibition was -0.7% (inactive).
In the case of Cc1ccc(/C=C/C2=Cc3c(sc(NC(=O)CSc4n[nH]c(N)n4)c3C#N)C(C)(C)C2)o1, the inhibition is reported as 61.1% (active).
NC(=S)n1[nH]c(-c2ccc([N+](=O)[O-])cc2)c(N=Nc2cccc(Cl)c2)c1=O was tested, and the inhibition was 64.1% (inactive) and the inhibition [1] was 12.7%.
In the case of COc1ccc(N2C(=O)c3cc4ccccc4cc3C2=O)cc1, the inhibition is reported as 4.4% (inactive).
For O=C(CN1C(=O)C2CCCCC2C1=O)N1CCN(c2ncccn2)CC1 (stereo not given), the inhibition was 10.4% (inactive).
With Cc1ccc(N=C2CSC(=O)N2)cc1 the inhibition was -2.7% (inactive).
CCn1cc(C(=O)Nc2ccc(F)c(F)c2)cn1 was tested, and the inhibition was 8.5% (inactive).
In the case of Fc1ccccc1N1CCN(C2CCCN(Cc3ccccc3C(F)(F)F)C2)CC1 (stereo not given), the inhibition is reported as -0.4% (inactive).
For Cc1cc(Cl)ccc1N=C1N=C(N)c2ccccc21, the inhibition was -3.2% (inactive).
With COC(=O)c1c(NC(=O)COC(=O)c2ccc(NC(=O)CC#N)cc2)sc2c1CCCCC2 the inhibition was 78.4% (active).
COc1cc2ccccc2nn1 was tested, and the inhibition was 22.3% (inactive).
For CCCn1c(C(C)Nc2nc(-c3ccc(Cl)c([N+](=O)[O-])c3)cs2)nc2cc(Cl)c(N3CCCCC3)cc21 (stereo not given), the inhibition was 21% (inactive).
In the case of CSc1nc(N2CCN(CCO)CC2)c2sc3nc(-c4ccco4)c4c(c3c2n1)CCC4, the inhibition is reported as 64% (active).
With O=C(O)CCNS(=O)(=O)c1ccc(Oc2ccccc2)cc1 the inhibition was -1.3% (inactive).
CCN(CC)c1ccc(/C=N/NC(=O)c2c(Cl)c(C)nn2C)cc1 was tested, and the inhibition was 10.2% (inactive).
With CNC(=O)/C(C#N)=C/c1ccc(-c2ccc(OC)cc2[N+](=O)[O-])o1 the inhibition was 11.4% (inactive).
In the case of NCCOc1ccc(C2CCCCC2)cc1, the inhibition is reported as -11.4% (inactive).
With CCC(C)(C)n1nnnc1C(c1ccc(Cl)cc1)N1CCN(C)CC1 (stereo not given) the inhibition was -3.8% (inactive).
With O=C(N/N=C1\CCCc2ccccc21)c1cccc(Br)c1 the inhibition was -12.7% (inactive).
With N#Cc1c(N)sc2c1CCN(CCc1ccccc1)C2 the inhibition was 3.3% (inactive).
With CC(=O)c1sc2nc(CSc3nncn3C)[nH]c(=O)c2c1C the inhibition was 22.1% (inactive).
In the case of COc1ccc(S(=O)(=O)N(C)C2CCS(=O)(=O)C2)cc1OC (stereo not given), the inhibition is reported as 4.6% (inactive).
In the case of Nc1ccc2c(c1)C/C(=C/c1ccco1)C2=O, the inhibition is reported as 87.9% (active).
With O=C(O)CC/C(=C\c1ccc(Cl)c([N+](=O)[O-])c1)c1nc2ccccc2s1 the inhibition was 6.1% (inactive).
In the case of COC(=O)C1=C(N)Oc2c(oc(CO)cc2=O)C1c1ccccc1F (stereo not given), the inhibition is reported as 0.2% (inactive).
For CCC(C(=O)NC1CC1)n1nc(C)c2c(C)n(-c3ccc(C)cc3)nc2c1=O (stereo not given), the inhibition was 9.6% (inactive).
O=C(OCc1cc(=O)n2c(n1)sc1ccccc12)c1ccc(O)cc1 was tested, and the inhibition was 30.3% (inactive).
In the case of CCc1ccccc1NC(=O)COc1ccc(N2CC(C(N)=O)CC2=O)cc1 (stereo not given), the inhibition is reported as 11.4% (inactive).
For C/C(=N\NC(N)=S)C1(C)CCCCC1, the inhibition was 1.7% (inactive).
For Clc1ccc(N=c2ssnc2Cl)nc1, the inhibition was 38.2% (inactive).
For COc1cccc(/C=C(/CC(=O)Nc2ccc(N3CCOCC3)cc2)c2nc3ccccc3s2)c1, the inhibition was 59.9% (active).
CCN(CC)S(=O)(=O)c1cc(C(=O)OCC(=O)Nc2cccc(Br)c2)ccc1F was tested, and the inhibition was -2.8% (inactive).
In the case of Cc1ccc(NC(=O)CCNS(=O)(=O)c2ccc3[nH]c(=O)oc3c2)c(C)c1, the inhibition is reported as -0.1% (inactive).
With COc1ccc(N2CCN(C(=O)c3ccc4c(=O)n5c(nc4c3)CCCCC5)CC2)cc1 the inhibition was -6.5% (inactive).
In the case of O=C(CSc1nc2ccccc2c(=O)[nH]1)Nc1ccccc1O, the inhibition is reported as -8.6% (inactive).
COc1cc(C(=O)NCCC(=O)NCCCN2CCCCC2)cc(OC)c1OC was tested, and the inhibition was -4% (inactive).
In the case of Cn1c(/C=C/c2cccc([N+](=O)[O-])c2)nc2ccccc2c1=O, the inhibition is reported as -20.2% (inactive).
Cc1cccc(NC(=O)CCN2C(=O)C3C4C=CC(C4)C3C2=O)n1 (stereo not given) was tested, and the inhibition was 22% (inactive).
In the case of CCOC(=O)c1c(O)cc(C)cc1Nc1ccccc1, the inhibition is reported as 14.3% (inactive).
For CCC1Oc2ccc(C)cc2N(CC(=O)N(Cc2ccncc2)Cc2ccco2)C1=O (stereo not given), the inhibition was 10.2% (inactive).
CC(C)(C)SCCNC(=O)CN1C(=O)c2cccc3cccc1c23 was tested, and the inhibition was 35.7% (inactive).
In the case of CC1CCN(C(=O)CCc2ccc(S(=O)(=O)NC(C)C)cc2)CC1, the inhibition is reported as 28.5% (inactive).
With c1ccc(Cc2nnc3sc(-c4cccnc4)nn23)cc1 the inhibition was -12.8% (inactive).
In the case of Cc1ccc(NC(=O)Cn2c(C)cc(C)c(C#N)c2=O)c(Cl)c1, the inhibition is reported as 2.7% (inactive).
In the case of Cc1cc(C(=O)OCC(=O)Nc2cc(S(=O)(=O)N(C)C)ccc2C)c2ccccc2n1, the inhibition is reported as -2.8% (inactive).
Cc1[nH][nH]c(=O)c1C(c1ccc(-c2ccc(Cl)cc2Cl)o1)c1c(C)[nH][nH]c1=O was tested, and the inhibition was 2% (inactive).
For COc1cc(/C=C/c2ccc3cccc(O)c3n2)cc(OC)c1OC, the inhibition was 24.9% (inactive).
